JMJD2A Tudor inh = inhibitors of human JMJD2A Tudor domain; 390,000 tested, 4.4% active; O75164; Potency, µM (series often up to 114 µM), for the others: at the top dose activity change, negative = inhibition, hits mostly inhibitors; AlphaScreen JMJD2A-Tudor / H3K4me3 peptide binding; also: % is scaled to controls: 0 for no effect and ±100 for the full control effect; nearly all actives have a fitted effect of over 50% in size
Target sequence (O75164 whole entry, looked up, the tested form may be a part): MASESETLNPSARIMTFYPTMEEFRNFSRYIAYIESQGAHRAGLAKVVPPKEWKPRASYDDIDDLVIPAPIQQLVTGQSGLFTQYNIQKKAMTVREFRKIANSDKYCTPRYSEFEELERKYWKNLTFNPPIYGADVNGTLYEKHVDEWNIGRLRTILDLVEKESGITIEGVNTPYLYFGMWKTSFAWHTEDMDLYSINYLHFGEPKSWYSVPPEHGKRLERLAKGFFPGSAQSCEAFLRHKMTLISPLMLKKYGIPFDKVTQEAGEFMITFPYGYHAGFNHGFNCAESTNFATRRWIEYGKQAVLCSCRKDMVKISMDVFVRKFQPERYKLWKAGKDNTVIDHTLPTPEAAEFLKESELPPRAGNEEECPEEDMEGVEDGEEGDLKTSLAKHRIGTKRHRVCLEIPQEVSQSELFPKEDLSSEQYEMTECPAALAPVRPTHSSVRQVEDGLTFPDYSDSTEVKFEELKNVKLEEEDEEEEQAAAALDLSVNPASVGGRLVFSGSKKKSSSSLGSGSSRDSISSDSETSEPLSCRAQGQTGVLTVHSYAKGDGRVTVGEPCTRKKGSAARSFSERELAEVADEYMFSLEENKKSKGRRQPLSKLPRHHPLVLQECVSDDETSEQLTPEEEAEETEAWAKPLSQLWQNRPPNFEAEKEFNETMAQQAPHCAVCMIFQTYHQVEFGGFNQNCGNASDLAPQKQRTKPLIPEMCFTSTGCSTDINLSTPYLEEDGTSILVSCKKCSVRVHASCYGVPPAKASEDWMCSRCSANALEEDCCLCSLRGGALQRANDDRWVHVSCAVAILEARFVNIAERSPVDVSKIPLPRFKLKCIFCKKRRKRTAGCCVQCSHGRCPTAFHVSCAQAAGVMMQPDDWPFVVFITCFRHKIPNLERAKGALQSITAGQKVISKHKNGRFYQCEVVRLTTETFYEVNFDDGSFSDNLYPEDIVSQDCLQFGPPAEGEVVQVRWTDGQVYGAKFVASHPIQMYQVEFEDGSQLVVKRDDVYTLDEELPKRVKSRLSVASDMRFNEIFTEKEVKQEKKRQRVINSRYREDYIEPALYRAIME
HP1b binding inh = inhibitors of HP1-beta chromodomain binding to methylated histone tails; P83916; AlphaScreen HP1-beta / biotin-H3K9me3 peptide binding; Potency, µM (doses to about 114 µM), inactives show at the top dose activity change, negative = inhibition, usual class: inhibitors; 390,000 tested, 0.56% active; AID 540317; also: nearly all actives have a fitted effect of over 70% in size
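HP1-beta protein (50 nM final) preincubated 30 min at room temperature with biotinylated H3(1-18)K9me3 peptide (50 nM) in PBS pH 7.4, 0.01% Tween-20, then compound added for 30 min. AlphaScreen streptavidin donor/nickel chelate acceptor beads (10 ug/mL final), 30 min dark, luminescence read.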
L3MBTL1 block = blocks human L3MBTL1. Potency, µM (highest dose often 57.1 µM), inactives show at the top dose activity, negative = inhibition, usual class: inhibitors. Q9Y468. 230,000 tested, 0.66% active. AlphaScreen L3MBTL1–H3K9me1 peptide binding; also: % is scaled to controls: 0 for no effect and ±100 for the full control effect; nearly all actives have a fitted effect of over 60% in size
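L3MBTL1 50 nM + b-AHA-H3(1-15)K9me1 75 nM, 30 min RT; compound added, 30 min RT; streptavidin donor/Ni-chelate acceptor beads 10 ug/mL each final, 30 min RT dark; AlphaScreen read.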
Sfp PPTase inh = inhibitors of Bacillus subtilis Sfp phosphopantetheinyl transferase; AID 1490; Potency, µM, for inactives: largest response in the series, negative = inhibition, hits mostly inhibitors; 310,000 tested, 3.5% active; Biochemical Sfp PPTase activity, qHTS; Q9F4F7;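 also: the enzyme is Sfp with the accession as filed and its product quenches rhodamine fluorescence; 0% = enzyme reaction without inhibitor and -100% = no enzyme wells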
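With Hepes-Na pH 7.6 buffer containing 10 mM MgCl2, Sfp (15 nM) modified BHQ-2-YbbR (12.5 uM) using rhodamine-CoA (5 uM). Two reads 30 minutes apart at 525/598 nm yielded each well's rate.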
BAZ2B block = blocks human BAZ2B. Q9UIF8. AlphaScreen BAZ2B-H3K14Ac peptide displacement. Potency, µM (series often up to 114 µM), for inactives: top-dose activity change, negative = inhibition, usual class: inhibitors. 360,000 tested, 4.4% active. AID 504333; also: % is scaled to controls: 0 for no effect and ±100 for the full control effect; nearly all actives have a fitted effect of over 60% in size
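Inhibition is scored as reduced AlphaScreen emission. The BAZ2B/b-H3(5-23)K14Ac complex (50 nM each) in PBS pH 7.4, 0.01% Tween-20 meets compound (up to 110 uM) for 30 min at RT before bead addition.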
G9a block = blocks human histone lysine methyltransferase G9a; Q96KQ7; G9a H3K9 monomethylation, AlphaScreen, 2 h; Potency, µM (doses to about 102 µM), without a hit: at the top dose activity, negative = inhibition, actives largely listed as inhibitors; 350,000 tested, 8.8% active; AID 504332; also: % is scaled to controls: 0 for no effect and ±100 for the full control effect; nearly all actives have a fitted effect of over 75% in size
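G9a (20 nM) was preincubated 15 min with compound, then reacted 2 h at room temperature with 500 nM biotin-H3K9 peptide and 20 µM SAM. Monomethyl-H3K9 detected by AlphaScreen using anti-H3K9me1 antibody.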
* marks the source's active call; other numbers are inactive results; ? = inconclusive; / = not tested or not shown; ! = not confirmed by another sample; [ ] = another dose, or the depositor's remark. This is a sample that favours compounds with a hit; in the whole collection about 12% have one here. Calls follow the shape of the dose curve; as a rule, active = well fitted curve in the direction sought with a large enough effect; inconclusive = small, poorly fitted or top-dose-only effect, or another doubt; inactive = no such curve, though single readings can be large; an effect the other way counts as inactive or inconclusive. Potency is read from the fitted curve at half-maximal effect.

SMILES	JMJD2A Tudor inh	HP1b binding inh	L3MBTL1 block	Sfp PPTase inh	BAZ2B block	G9a block
CCC(=O)Nc1nnc(S(=O)(=O)N2CCCCCC2)s1	11µM*!	?	-2%	19%	7.1µM*!	10µM*!
S=c1[nH]c(-c2ccccc2)cn1/N=C/c1ccccc1Br	-27%	-11%	-22%	-2%	?	2.5µM*
COC(=O)c1c(NC(=O)c2ccco2)sc(C)c1C	13%	37%	33%[11.4 µM]	-9%	1%	?
Cn1c(=O)c2c(SCC(=O)N3CCCC3)nc(CC(C)(C)C)nc2n(C)c1=O	-13%	41%	/	-4%	-12%	2%
Cc1nc(CCNC(=O)C2CCC(=O)N(Cc3ccc(Cl)cc3)C2)sc1C (stereo unspecified)	-4%	27%	/	6%	6%	/
O=C(CSc1ncccn1)NCc1ccc(F)cc1	-7%	31%	1%	10%	/	14%[59 µM]
Cc1cc(NC(=O)c2ccccc2)ncc1NC(=O)c1ccco1	-11%	18%	1%	-15%	-13%	25µM*
COc1ccccc1N1CCN(C(=O)c2ccc3c(c2)N(Cc2cc(C)ccc2C)C(=O)c2ccccc2S3(=O)=O)CC1	-28%	12%	/	/	?	-39%[59 µM]
Cc1ccc(NC(=O)C2CC2c2ccccc2)c([N+](=O)[O-])c1 (stereo unspecified)	?	-11%	-19%	-11%	?	40µM*
COc1ccc(N=Nc2cc(C)c(O)c(CN3CCCCC3)c2)cc1	22µM*	28µM*	?	1%	13µM*	11µM*
O=C1CCN(C(=O)Nc2cccc(Cl)c2)N1	20µM*	2%	0%	-22%	-11%	10µM*
Cc1ccc2cc(CCNC(=O)c3ccco3)c(=O)[nH]c2c1	-16%	17%	16%[11.4 µM]	3%	-1%	?
Cc1c(C(=O)N2CCC(c3nc4ccccc4s3)CC2)oc2ccc(Cl)cc12	-15%	?	/	/	1%	7%[59 µM]
COc1ccc(/C(=N/O)C(C)(C)NO)cc1	40µM*	?	/	?	50µM*	13µM*
Cc1ccc(/C=C2/Sc3ccccc3N(CC(=O)NCC3CCCO3)C2=O)cc1 (stereo unspecified)	-26%	36%	/	-9%	-3%	-15%
Cc1sc2nc(CN3CCOCC3)nc(Oc3ccc(NC(=O)c4ccco4)cc3)c2c1C	-27%[57.1 µM]	-26%	-10%	89µM*!	-34%	50µM*!
Cc1c(C(=O)OCc2ccccc2)[nH]c2c1C(=O)CC(c1ccc(Cl)cc1)C2 (stereo unspecified)	-2%	40%	/	/	0%	-1%[59 µM]
CC1CCCN(CCOCCOc2ccc(Cl)cc2Br)C1 (stereo unspecified)	2µM*	?	-4%	?	?	?
CCOC(=O)c1cnc2nc(C(F)(F)F)[nH]n2c1=O	-25%	19%	/	-2%	?	?
CCN1CCN(c2ccc(S(=O)(=O)N3CCCCC3)cc2NC(=O)c2ccc([N+](=O)[O-])o2)CC1	?	?	-3%	/	-32%	35µM*
CCOC(=O)NNc1ccc(C(F)(F)F)cn1	10µM*	12%	1%	?	1%	7%
O=[N+]([O-])c1ccc2c(c1)N([O-])C1(CCCCC1)[N+]2=O	?	?	-3%	7.1µM*	40µM*	/
COc1c(-c2ccc(O)c(O)c2)oc2cc(O)cc(O)c2c1=O	?	2%	/	-13%	35µM*	-22%[12.7 µM]
Cc1ccc(C(=O)NCC(=O)N(C)CC(=O)Nc2ccccc2Br)s1	-4%	38%	-3%	/	-5%	35%[12.7 µM]
Cc1cc2c(cc1C)/C(=N/NC(=O)c1ccccn1)CCC2	-6%	54%	-11%	?	50µM*	/
SMILES	JMJD2A Tudor inh	HP1b binding inh	L3MBTL1 block	Sfp PPTase inh	BAZ2B block	G9a block
CCOC(=O)c1c(S(=O)(=O)NCc2cccs2)c(C)n(C)c1C	-5%	20%	/	8%	-25%	-3%[59 µM]
COc1cccc(NC(=O)CN(C)CC(=O)NC(C)c2ccccc2)c1 (stereo unspecified)	-1%	31%	-7%	6%	6%	71µM*
CCOC(=O)C1CCN(Cc2ccc(OC)c(OCc3ccccc3)c2)CC1	-30%	2%	5%	-17%	56µM*	28µM*
CCCOC(=S)NC(=O)c1sc2ccccc2c1Cl	-21%	-15%	-6%	28µM*	-17%[57.1 µM]	46%[0.501 µM]
[O-]/C(=C(\C(=S)NCc1ccccc1)[n+]1ccccc1)c1ccc(Cl)s1	?	?	/	-36%	?	25µM*
S=C(Nc1cccc(Cl)c1)NC1CCCCC1	-4%	49%	1%	9%	4%	44%
COc1ccc(C2c3[nH]c4ccccc4c3CCN2Cc2cccn2-c2ncccn2)cc1C (stereo unspecified)	?	?	-7%	56µM*	35µM*	18%[0.501 µM]
CCOC(=O)c1ccccc1NC(=O)Nc1cc2c(cc1N1CCCCC1)n(C)c(=O)n2C	-17%	22%	/	/	?	6%[59 µM]
CC1CCCCC1NC(=O)CCCCn1c(=O)[nH]c2ccsc2c1=O (stereo unspecified)	-9%	16%	/	17%	-2%	2%
COc1ccccc1C(=O)NCC(c1ccco1)N1CCc2ccccc21 (stereo unspecified)	?	5%	-10%	/	50µM*	50µM*
COc1ccc(NC(=O)CSC2=Nc3ccccc3C3=NC(CCC(=O)NCCc4ccccc4)C(=O)N23)c(OC)c1 (stereo unspecified)	-16%	25%	/	/	-14%	-5%[59 µM]
CN(CC(=O)Nc1cccc(F)c1)CC(=O)Nc1ccccc1Oc1ccccc1	10µM*	?	/	?	25µM*	8.9µM*
O=C(NCC(c1cccnc1)N1CCOCC1)c1cccs1 (stereo unspecified)	9%[57.1 µM]	38%	-3%	3%	-10%	45µM*
COc1ccc(/C=N/NS(=O)(=O)c2ccc(F)cc2)cc1CN1CCSCC1	-19%	15%	/	-18%	-23%	?
Cc1cccc(NC(=S)NNC(=O)c2ccco2)c1	-18%	2%	2%	0%	-6%	-9%[12.7 µM]
COc1ccccc1/C=C/CN1CCSCC1	6.3µM*	?	-6%	-9%	56µM*	32µM*
CC1=C/C(=C\c2ccc(Br)o2)C(=O)O1	40µM*	?	8.9µM*	3%	32µM*	?
Cc1ccc(NC(=O)CN2C(=O)N/C(=C\c3ccco3)C2=O)cc1	-12%	-14%	-2%	/	/	/
